This is part of a sample that, as a whole, favours compounds with a hit. Of some 79,000 tested, about 15% had one in any assay. Cut-off read from the data, not from the text of the source: active = growth inhibition above about 70%; inactive = the rest.
Key:
[1] = NCI Yeast Anticancer Drug Screen. Data for the rad50 strain (AID 155);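 note: 0% = growth of vehicle-only cultures of the same strain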; settings: S. cerevisiae rad50 strain growth inhibition; at 50.0 µM; stronger effect = higher value
Method in brief: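 Growth of the mutant yeast was measured after compound exposure and referenced to vehicle-treated cultures.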

[2] = NCI Yeast Anticancer Drug Screen. Data for the mec2-1 strain (AID 157); settings: S. cerevisiae mec2-1 strain, at 50.0 µM, stronger effect = higher value
Method in brief: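 Strain: mec2-1 (DNA repair/cell cycle alteration). Compound exposure, then growth measured; inhibition expressed relative to vehicle.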

[3] = NCI Yeast Anticancer Drug Screen. Data for the sgs1 mgt1 strain (AID 161);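 note: 0% = growth of cultures given vehicle only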; settings: S. cerevisiae sgs1 mgt1 strain, at 50.0 µM, stronger effect = higher value
Method in brief: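 Inhibition of yeast growth, normalised to vehicle-treated controls, is reported for a strain bearing genetic alterations in DNA damage repair.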

[4] = NCI Yeast Anticancer Drug Screen. Data for the cln2 rad14 strain (AID 165);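 note: 0% = growth equal to vehicle treated cultures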; settings: S. cerevisiae cln2 rad14 strain, at 50.0 µM, stronger effect = higher value
Method in brief: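 Compounds are applied to the cln2 rad14 yeast strain, and growth is then compared with that of vehicle-treated cultures to give inhibition.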

[5] = NCI Yeast Anticancer Drug Screen. Data for the bub3 strain (AID 167); settings: S. cerevisiae bub3 mutant strain, at 50.0 µM, stronger effect = higher value
Method in brief: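 Whole-cell yeast assay. The mutant strain was incubated with compounds, and growth inhibition was determined by comparison with vehicle-treated cells.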

[6] = NCI Yeast Anticancer Drug Screen. Data for the mlh1 rad18 strain (AID 175); settings: S. cerevisiae mlh1 rad18 strain growth inhibition; at 50.0 µM; stronger effect = higher value
Method in brief: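 Read-out is yeast growth inhibition, calculated against vehicle-only controls. The compound was applied to a strain engineered with DNA damage repair alterations.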

Measured: growth inhibition

CC(C)NCC(C)(C)[N+](=O)[O-]
inactive: [1] 5.05% | [2] -8.55% | [3] 3.65% | [4] -4.1% | [5] 3.3% | [6] -0.95%

CCOC(=O)C1CCCCN1C(=O)OCc1ccccc1 (stereo unspecified)
inactive: [1] -6.95% | [2] -1.75% | [3] 0.75% | [4] -8.05% | [5] 20.9% | [6] -42.3%

CCOC(=O)c1cnc2nc[nH]n2c1=O
inactive: [1] -52.8% | [2] -54.5% | [3] -11.2% | [4] 11.6% | [5] -67% | [6] -36.5%

NC(=S)c1ccncc1
inactive: [1] 6.5% | [2] 8.15% | [3] 13% | [4] 12.7% | [5] 5% | [6] -27.4%

N#Cc1c(-c2ccccc2)[nH]c2ccc(Cl)cc2c1=O
inactive: [1] 6.6% | [2] -30.5% | [3] -21.7% | [4] -7.8% | [5] -9.75% | [6] -28.1%

O=c1ccc2c(O)c([N+](=O)[O-])cc([N+](=O)[O-])c2[nH]1
inactive: [1] 10% | [2] -15.7% | [3] 3.15% | [4] 8.85% | [5] 6.3% | [6] 20.2%

Cc1cccc2c(/C=C/c3ccc(N(C)C)cc3)ccnc12
inactive: [1] -11.6% | [2] -8% | [3] -3.95% | [4] -22.2% | [5] 2.85% | [6] -11.4%

Cc1cccc(C(C)(C)C)c1NC(=O)/C(Cc1nc2ccc([N+](=O)[O-])cc2[nH]c1=O)=N/NC(=O)C[N+](C)(C)C
inactive: [1] 6.4% | [2] -10.4% | [3] -9.1% | [4] -17.4% | [5] -18.9% | [6] -22.6%

CCC(=O)OCCCCCCOC(=O)CC
inactive: [1] 18.3% | [2] 6% | [3] 12.5% | [4] -15% | [5] 19.9% | [6] -5.9%

CC(=O)CC(=O)NCCN(C)C
inactive: [1] -23.6% | [2] -43% | [3] -11.2% | [4] 5.95% | [5] -9.3% | [6] -6.65%

O=C(Cl)C(c1ccccc1)N1C(=O)c2ccccc2C1=O (stereo unspecified)
inactive: [1] 7.15% | [2] 2.15% | [3] 0% | [4] -38.5% | [5] -4% | [6] 0.95%

COc1ccc(C(Cc2cc(OC)c(OC)cc2Br)NC=O)cc1OC (stereo unspecified)
inactive: [1] 0.3% | [2] 7.35% | [3] -7.55% | [4] -3.15% | [5] 5% | [6] 31.4%

[Cl][Pt+2][Cl].[NH-]CC(O)c1ccc2oc3ccccc3c2c1.[NH-]CC(O)c1ccc2oc3ccccc3c2c1 (stereo unspecified)
inactive: [1] -23.3% | [2] -11.2% | [3] -30.6% | [4] -21.1% | [5] 7.35% | [6] 17.6%

O=C(OCCCl)OCCCl
inactive: [1] 41.5% | [2] 18.9% | [3] 22.4% | [4] -21.9% | [5] -5.3% | [6] 25%

CC(=O)Nc1ccc(C(=O)C=O)cc1
inactive: [1] -1.45% | [2] -4.4% | [3] 4.2% | [4] 26.5% | [5] -13.9% | [6] -40.8%

C#CCN(CCCC)CCCC
inactive: [1] -14.2% | [2] -21.1% | [3] -5.55% | [4] -33.4% | [5] -39.9% | [6] -10.3%

CC(=O)/C(=C/N1CCNC1=S)C(=O)Nc1ccc(Cl)cc1
inactive: [1] -34.5% | [2] -24% | [3] -39.6% | [4] 0.2% | [5] -39.2% | [6] -26.3%

CCCNc1nc(C)nc2[nH]cc(C)c12
inactive: [1] 7.35% | [2] -5.1% | [3] -3.15% | [4] -31.1% | [5] -7.7% | [6] -7.65%

CN(C)S(=O)(=O)c1ccc(Cl)cc1
inactive: [1] -1.65% | [2] -4.4% | [3] 2.7% | [4] 0.3% | [5] -0.2% | [6] -9.3%

COc1ccc2c(c1)C1CCCCC1SCC2=O (stereo unspecified)
inactive: [1] 1% | [2] 7.4% | [3] -1.9% | [4] -10.9% | [5] 15.8% | [6] -15.3%

COc1ccc(CSC(=S)Nc2ccc(F)c(C)c2)cc1
inactive: [1] 20.8% | [2] 14.4% | [3] 17.1% | [4] 28.1% | [5] 5.1% | [6] 10.6%

CCCCC1(N=[N+]=[N-])C(=O)c2cccc3c2N(CCC3)C1=O (stereo unspecified)
inactive: [1] 48.8% | [2] 30.9% | [3] 29.9% | [4] 3.1% | [5] 15.6% | [6] 61.5%

CCOC(=O)C(=O)Nc1ccc2cc(OC)ccc2c1C#N
inactive: [1] 13.8% | [2] 14.2% | [3] 14.8% | [4] 35.2% | [5] 19.4% | [6] -17.8%

O=[N+]([O-])c1ccc(COP(=O)(OCc2ccc([N+](=O)[O-])cc2)OCc2ccc([N+](=O)[O-])cc2)cc1
inactive: [1] -8% | [2] -2.35% | [3] 2.9% | [4] -46.5% | [5] 25.3% | [6] 4.75%

O=C1C2C3(CCl)C1C23CCl (stereo unspecified)
inactive: [1] 23.9% | [2] 46.6% | [3] 37.6% | [4] 10.4% | [5] 18.2% | [6] 40.6%

CCCN=C(NC(=O)c1ccc(Cl)cc1)SC
inactive: [1] -16.3% | [2] -41.5% | [3] -6.05% | [4] -6.7% | [5] 8.05% | [6] -46.4%

CN(C)c1ccc(N=C2C=CC(=C(C#N)C#N)c3ccccc32)cc1
inactive: [1] -24% | [2] -6.05% | [3] -14.2% | [4] -34% | [5] -20.9% | [6] -50%

Oc1[nH]c2ccccc2c1N=NC(=S)Nc1ccccc1Cl
inactive: [1] -8.2% | [2] -2.3% | [3] 46.5% | [4] 36.2% | [5] 21.8% | [6] 26.2%

CSCC(=O)c1ccccc1
inactive: [1] 17.4% | [2] 6.55% | [3] 9.25% | [4] -6.3% | [5] 2.15% | [6] 5.3%

O=C1CN(/C=C(\c2ccccc2)S(=O)Cc2ccccc2)C(=S)N1 (stereo unspecified)
inactive: [1] -19.9% | [2] -29.5% | [3] -28.4% | [4] -7.7% | [5] 0% | [6] -24.2%

COc1cc(C)cc(O)c1C=O
inactive: [1] 9.9% | [2] -9.95% | [3] -0.1% | [4] -17.1% | [5] -0.2% | [6] 3.45%

O=C1/C(=C/c2ccccc2)CCCC/C1=C\c1ccccc1
inactive: [1] 27.9% | [2] 31% | [3] 40.5% | [4] -1.9% | [5] 9.75% | [6] 15.9%

COc1cc(NS(=O)(=O)c2ccc(N)cc2)nc(OC)n1
inactive: [1] -28.3% | [2] -11.3% | [3] -11.1% | [4] -60.2% | [5] -22.6% | [6] -3.9%

O=C(C[n+]1ccccc1)c1cc2c(c3ccccc13)CCCC2
inactive: [1] 3.3% | [2] -3.2% | [3] 36.3% | [4] 20.8% | [5] -4.6% | [6] 19.5%

N#Cc1c(-c2ccccc2)cc(-c2ccccc2)n(C2OCC(O)C(O)C2O)c1=S (stereo unspecified)
inactive: [1] 5.1% | [2] 30.6% | [3] 31.5% | [4] -7.45% | [5] 3.15% | [6] -0.05%

CC(C)CCCC(C)C1CCC2C3CCC4=CCCCC4(C)C3CCC12C (stereo unspecified)
inactive: [1] 4.6% | [2] 33% | [3] 27.8% | [4] 33.1% | [5] 2.45% | [6] 50.7%

Cc1ccc(N=c2cc(-c3ccccc3)oc3ccccc23)cc1
inactive: [1] 11.9% | [2] -1.25% | [3] 11.7% | [4] 3.7% | [5] 12.7% | [6] 20.4%

COc1ccc(NC(=O)C/C(C)=C2/C(=O)NN(c3ccccc3)C2=O)cc1
inactive: [1] 33.5% | [2] 15.2% | [3] 39.9% | [4] 4.5% | [5] 19.1% | [6] 41.1%

C=CC(CO)N1CCCCC1 (stereo unspecified)
inactive: [1] -9.15% | [2] 24.6% | [3] -1.05% | [4] -8.9% | [5] -19.2% | [6] 13.9%

O=C(O)/C=C/c1cnc[nH]1
inactive: [1] -4.9% | [2] -2.3% | [3] -5.65% | [4] 11.9% | [5] 9.65% | [6] -1%

Cc1ccc(Cl)c(NC(=O)C(=O)C(C(=O)c2ccncc2)C2OC(=O)c3ccccc32)c1 (stereo unspecified)
inactive: [1] -14.6% | [2] -26.1% | [3] -37.1% | [4] 6.45% | [5] -5.85% | [6] -17.9%
